Experimental data as given in PubChem BioAssay.
Activity calls are given as the source filed them.

Columns and labels:
Albumin (Bos taurus) = Albumin (Bos taurus) (UniProt P02769); experiment: compounds binding labelled BSA control protein – biochemical, small-molecule microarray, Alexa647 label, 635/667 nm fluorescence, artefact control for SMM control protein annotation, profiling panel (AID 1118); conditions: BSA-A647 binding, fluorescence 635 nm, higher = more signal;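 note: score merges 667 nm emission intensity and signal-to-noise per printed compound spot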
Chain of Albumin (Bos taurus) (P02769 whole entry, looked up): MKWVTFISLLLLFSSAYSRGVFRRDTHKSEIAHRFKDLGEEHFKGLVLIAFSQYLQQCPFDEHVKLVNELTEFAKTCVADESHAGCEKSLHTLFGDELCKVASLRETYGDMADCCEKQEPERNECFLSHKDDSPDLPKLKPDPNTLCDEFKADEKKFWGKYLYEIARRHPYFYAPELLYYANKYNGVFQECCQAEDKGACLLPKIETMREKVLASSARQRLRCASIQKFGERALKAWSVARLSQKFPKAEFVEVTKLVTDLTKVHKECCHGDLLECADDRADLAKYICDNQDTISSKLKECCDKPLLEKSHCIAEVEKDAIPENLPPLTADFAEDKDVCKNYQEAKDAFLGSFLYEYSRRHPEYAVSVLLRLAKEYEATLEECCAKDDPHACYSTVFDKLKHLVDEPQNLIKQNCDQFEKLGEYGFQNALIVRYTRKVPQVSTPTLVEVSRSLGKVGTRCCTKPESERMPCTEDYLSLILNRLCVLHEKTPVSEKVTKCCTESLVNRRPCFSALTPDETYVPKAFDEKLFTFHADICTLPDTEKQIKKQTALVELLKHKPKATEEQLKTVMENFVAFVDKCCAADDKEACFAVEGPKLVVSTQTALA

[1] = probe aXIP binding to arrayed compounds – biochemical, NeuroSMM set, 635/667 nm fluorescence, primary screen (AID 1119); conditions: small-molecule microarray, higher = more signal, called active from +8 up or from −8 down;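 note: probe is the protein aXip251-270 applied at 1 µg/mL to compound-printed slides; binding of probe to printed compounds measured as 667 nm fluorescence plus signal to noise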
[2] = probe aNOTCH3 binding on compound microarray – biochemical, small-molecule microarray, 635/667 nm fluorescence, primary screen (AID 1120); conditions: higher = more signal;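 note: probe is a biotin-tagged antibody raised against NOTCH3 rather than NOTCH3 protein; score merges spot fluorescence near 667 nm with spot signal to noise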
[3] = probe aNOTCH2 binding on compound microarray – biochemical, small-molecule microarray, 635/667 nm fluorescence, primary screen (AID 1121); conditions: higher = more signal;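 note: score merges feature fluorescence read at 667 nm with its signal to noise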
[4] = target: Carbonic anhydrase 2 (Homo sapiens) (UniProt P00918); experiment: compounds binding carbonic anhydrase 2 – biochemical, small-molecule microarray, Alexa647-labelled CAII, profiling panel (AID 1122); conditions: CAII-A647 binding fluorescence, higher = more signal
[5] = COS7 lysate on small-molecule microarray, probe aHis, 635 nm (AID 1123); conditions: COS7 cell lysate, fluorescence, higher = more signal;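 note: z-score combines 667nm fluorescence intensity with signal-to-noise per printed compound spot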
[6] = probe aLAP1 signal on lysate-treated microarray – cell lysate, small-molecule microarray, COS7 lysate, primary screen (AID 1124); conditions: probe aLAP1, fluorescence, higher = more signal;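 note: lysate comes from COS7 cells expressing LAP1 and is applied at 0.3 µg/mL; score merges spot fluorescence near 667 nm with signal-to-noise over triplicate slides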
Sam68 (KHDRBS1) = experiment: compounds binding KHDRBS1 protein – biochemical, small-molecule microarray, 635 nm fluorescence, primary screen (AID 1125); conditions: higher = more signal;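 note: score merges 667 nm channel intensity with signal to noise over triplicate slides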
[7] = test system: Chordin-like protein 2 (CHRDL2); experiment: compounds binding chordin-like 2 – biochemical, small-molecule microarray, 635 nm fluorescence, primary screen (AID 1126); conditions: fluorescence 635 nm, higher = more signal;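 note: printed compound slides probed with Chrdl2 protein at 4 µg/mL for 1 h at 4 C; score merges 667 nm emission intensity with signal to noise over three replicate slides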
[8] = target: Concanavalin-A (Canavalia ensiformis) (UniProt P02866); experiment: compounds binding concanavalin A lectin – biochemical, small-molecule microarray, Alexa647 label, 635 nm, artefact control for SMM control protein annotation, primary screen (AID 1127); conditions: ConA-A647 binding fluorescence, higher = more signal;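 note: z combines 667 nm emission intensity with signal-to-noise across three replicate slides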
Chain of Concanavalin-A (Canavalia ensiformis) (P02866 whole entry, looked up): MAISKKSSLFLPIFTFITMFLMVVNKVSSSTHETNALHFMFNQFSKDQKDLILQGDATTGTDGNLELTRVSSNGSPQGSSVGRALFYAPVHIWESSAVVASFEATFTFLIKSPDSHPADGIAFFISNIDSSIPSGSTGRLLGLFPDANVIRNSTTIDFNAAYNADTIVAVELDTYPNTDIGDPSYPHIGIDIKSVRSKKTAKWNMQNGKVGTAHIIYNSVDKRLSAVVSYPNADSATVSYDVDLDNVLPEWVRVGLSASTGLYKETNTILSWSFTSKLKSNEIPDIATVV

[9] = compounds binding Alexa647 anti-His antibody – biochemical, small-molecule microarray, 635 nm fluorescence, artefact control for SMM control protein annotation, primary screen (AID 1128); conditions: higher = more signal;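 note: score merges feature fluorescence with signal-to-noise for each printed compound spot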
[10] = test system: Human papillomavirus type 1a E7 protein (residues 1-88); experiment: HPV1a E7 small-molecule binders, primary screen, biochemical, small-molecule microarray, residues 1-88, 635 nm (AID 1129); conditions: small-molecule microarray binding, fluorescence 635 nm; higher = more signal
[11] = target: Focal adhesion kinase 1 (Homo sapiens) (UniProt Q05397); experiment: PTK2 protein binding on printed compound slides – biochemical, small-molecule microarray, 635/667 nm fluorescence, BSA, DTT, primary screen (AID 1130); conditions: 635 nm fluorescence, higher = more signal;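 note: composite of spot emission at 667 nm and signal to noise over triplicate slides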
Chain of Focal adhesion kinase 1 (Homo sapiens) (Q05397 whole entry, looked up): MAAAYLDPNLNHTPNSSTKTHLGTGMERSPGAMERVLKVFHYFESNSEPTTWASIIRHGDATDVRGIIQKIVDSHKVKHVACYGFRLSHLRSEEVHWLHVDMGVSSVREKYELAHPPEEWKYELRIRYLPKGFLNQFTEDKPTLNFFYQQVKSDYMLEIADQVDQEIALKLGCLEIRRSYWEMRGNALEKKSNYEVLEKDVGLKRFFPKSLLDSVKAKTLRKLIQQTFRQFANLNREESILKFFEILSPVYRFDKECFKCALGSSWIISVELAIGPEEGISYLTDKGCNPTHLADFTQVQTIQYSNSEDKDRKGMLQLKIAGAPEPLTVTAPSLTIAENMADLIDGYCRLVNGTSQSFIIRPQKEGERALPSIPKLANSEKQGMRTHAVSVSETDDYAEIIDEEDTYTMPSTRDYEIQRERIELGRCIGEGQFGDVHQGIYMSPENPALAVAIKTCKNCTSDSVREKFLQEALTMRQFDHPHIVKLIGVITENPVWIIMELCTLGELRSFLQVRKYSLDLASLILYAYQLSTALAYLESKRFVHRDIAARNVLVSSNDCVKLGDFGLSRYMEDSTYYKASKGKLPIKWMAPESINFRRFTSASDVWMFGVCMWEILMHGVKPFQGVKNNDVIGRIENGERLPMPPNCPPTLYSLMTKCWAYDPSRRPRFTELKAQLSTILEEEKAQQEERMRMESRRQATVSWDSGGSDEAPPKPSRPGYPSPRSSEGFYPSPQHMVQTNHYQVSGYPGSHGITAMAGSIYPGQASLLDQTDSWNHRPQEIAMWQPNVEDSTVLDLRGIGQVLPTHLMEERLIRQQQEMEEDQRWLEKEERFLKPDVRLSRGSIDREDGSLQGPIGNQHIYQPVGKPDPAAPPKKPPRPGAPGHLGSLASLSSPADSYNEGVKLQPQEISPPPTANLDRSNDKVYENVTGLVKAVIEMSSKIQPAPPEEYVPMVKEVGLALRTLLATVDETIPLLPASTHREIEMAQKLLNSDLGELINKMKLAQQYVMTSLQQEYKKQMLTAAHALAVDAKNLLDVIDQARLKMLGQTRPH

[12] = test system: Fibrinogen (Alexa647-labelled); experiment: Alexa647-fibrinogen binding to printed small molecules – biochemical, small-molecule microarray, 635/667 nm fluorescence, artefact control for SMM control-protein annotation, profiling panel (AID 1131); conditions: fibrinogen-A647 binding fluorescence, higher = more signal;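 note: z-score merges 667 nm fluorescence with per-spot signal-to-noise over triplicate slides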
[13] = target: Follistatin (Homo sapiens) (UniProt P19883); experiment: FST protein binding to printed compounds – biochemical, small-molecule microarray, 635/667 nm fluorescence, primary screen (AID 1132); conditions: 635 nm fluorescence, higher = more signal
Chain of Follistatin (Homo sapiens) (P19883 whole entry, looked up): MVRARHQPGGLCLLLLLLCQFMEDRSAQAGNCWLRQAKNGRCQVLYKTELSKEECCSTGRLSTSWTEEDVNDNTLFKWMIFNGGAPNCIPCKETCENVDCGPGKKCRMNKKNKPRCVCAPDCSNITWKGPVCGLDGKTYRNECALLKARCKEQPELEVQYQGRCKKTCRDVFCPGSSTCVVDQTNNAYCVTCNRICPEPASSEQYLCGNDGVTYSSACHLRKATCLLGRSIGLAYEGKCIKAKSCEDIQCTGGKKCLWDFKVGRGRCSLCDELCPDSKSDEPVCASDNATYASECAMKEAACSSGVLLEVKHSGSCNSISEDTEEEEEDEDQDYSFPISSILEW

[14] = target: Fibroblast growth factor 2 (Homo sapiens) (UniProt P09038); experiment: basic fibroblast growth factor binding to printed compounds – biochemical, small-molecule microarray, 635/667 nm fluorescence, primary screen (AID 1133); conditions: FGF2, fluorescence 635/667, higher = more signal
Chain of Fibroblast growth factor 2 (Homo sapiens) (P09038 whole entry, looked up): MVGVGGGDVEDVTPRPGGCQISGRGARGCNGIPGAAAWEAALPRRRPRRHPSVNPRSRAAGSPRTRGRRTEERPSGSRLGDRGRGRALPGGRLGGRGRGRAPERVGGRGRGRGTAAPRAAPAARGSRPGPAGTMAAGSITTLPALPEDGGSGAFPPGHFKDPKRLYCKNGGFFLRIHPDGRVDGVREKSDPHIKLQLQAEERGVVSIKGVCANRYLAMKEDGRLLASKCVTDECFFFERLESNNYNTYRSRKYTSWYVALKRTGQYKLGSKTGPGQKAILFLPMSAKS

[15] = JC-1 mitochondrial potential readout, lung cancer cells – cell-based, A549, JC-1 fluorescence, basal, 24 h, 100 nL, profiling panel (AID 1138); conditions: higher = more signal;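 note: A549 lung adenocarcinoma cells under basal conditions with no added stimulus; test concentration not given here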
Lefty1 = Lefty1 protein binding to printed compounds – biochemical, small-molecule microarray, 635/667 nm fluorescence, primary screen (AID 1139); conditions: fluorescence 635/667, higher = more signal
[16] = test system: wheat germ agglutinin (Triticum aestivum), Alexa647-labelled; experiment: Alexa647-WGA lectin binding to printed small molecules – biochemical, small-molecule microarray, 635/667 nm fluorescence, artefact control for SMM control-protein annotation, profiling panel (AID 1140); conditions: WGA-A647 binding, 635 nm fluorescence, higher = more signal;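 note: score merges 667 nm feature emission with signal to noise over triplicate slides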
[17] = target: Luciferin 4-monooxygenase (Photinus pyralis) (UniProt P08659); experiment: inhibition of purified Photinus pyralis luciferase – biochemical, luminescence, purified enzyme, 2006 set, primary screen (AID 1141); conditions: purified firefly luciferase, SteadyGlo luminescence, 30 min; higher = more signal, called active from +8 up or from −8 down;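 note: cell-free assay with purified firefly luciferase at 100 ng per well in PBS; test concentration not given here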
Chain of Luciferin 4-monooxygenase (Photinus pyralis) (P08659 whole entry, looked up): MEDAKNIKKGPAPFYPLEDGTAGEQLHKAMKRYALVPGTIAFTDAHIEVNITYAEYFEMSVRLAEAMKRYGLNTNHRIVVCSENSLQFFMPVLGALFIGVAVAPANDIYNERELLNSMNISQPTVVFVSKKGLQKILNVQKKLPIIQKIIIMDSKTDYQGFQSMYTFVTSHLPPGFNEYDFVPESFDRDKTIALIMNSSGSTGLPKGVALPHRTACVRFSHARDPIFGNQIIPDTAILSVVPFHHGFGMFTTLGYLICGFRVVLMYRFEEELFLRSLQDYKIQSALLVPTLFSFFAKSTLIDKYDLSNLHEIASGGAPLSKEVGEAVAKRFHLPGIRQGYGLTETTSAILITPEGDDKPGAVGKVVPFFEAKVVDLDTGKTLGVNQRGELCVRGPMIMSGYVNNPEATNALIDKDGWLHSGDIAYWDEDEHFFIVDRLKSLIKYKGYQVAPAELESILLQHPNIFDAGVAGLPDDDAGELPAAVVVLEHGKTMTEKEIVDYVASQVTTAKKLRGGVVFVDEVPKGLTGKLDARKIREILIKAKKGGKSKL

| Compound | composite z-score (Albumin (Bos taurus)) | composite Z-score [1] | composite z-score [2] | composite z-score [3] | composite z-score [4] | composite z-score [5] | composite z-score [6] | composite z-score (Sam68 (KHDRBS1)) | composite z-score [7] | composite z-score [8] | composite z-score [9] | composite z-score [10] | composite z-score [11] | composite z-score [12] | composite z-score [13] | composite z-score [14] | z-score [15] | composite z-score (Lefty1) | composite z-score [16] | z-score [17] |
| --- | --- | --- | --- | --- | --- | --- | --- | --- | --- | --- | --- | --- | --- | --- | --- | --- | --- | --- | --- | --- |
| C=C(CCCC)C(=O)CC[C@H](OC(=O)c1ccccc1-c1ccccc1C(=O)O)c1ccc(OCCO)cc1 | 0.763 | -0.235 (inactive) | 0.184 | -0.185 | 0.573 | 1.2 | -0.0334 | 0.958 | 0.0139 | 0.969 | 0.321 | 0.632 | -0.0609 | 0.0905 | 0.571 | 1.26 | 0.128 | 1.1 | 0.708 | -1.95 (inactive) |
| O=C(N1CCOCC1)[C@@]1(Cc2ccccc2)COC(c2ccc(OCCCO)cc2)=N1 | 1 | -0.0252 (inactive) | 0.14 | 0.245 | 0.769 | 2.7 | 0.872 | 1.19 | -0.354 | 0.578 | 2.69 | 1.23 | 0.674 | 0.767 | -0.119 | -0.445 | -1.04 | -1.1 | 0.603 | -0.276 (inactive) |
| CC(C)(C)OC(=O)CC[C@@]1(C(=O)NCCN2CCOCC2)N=C(c2ccc(OCCCO)cc2)O[C@@H]1c1ccccc1CN=[N+]=[N-] | 0.812 | 2.03 (inactive) | 0.0488 | -0.112 | 0.245 | 1.17 | 0.59 | 0.696 | -0.743 | 1.08 | 0.384 | 0.372 | 0.499 | 1.01 | -0.0674 | -0.495 | -0.293 | -0.0313 | 0.608 | -4.33 (inactive) |
| CC(C)=C1C(=O)C(c2ccccc2)=C2CN3C(=O)N(CCc4ccccc4)C(=O)[C@]3(C)[C@H]21 | 0.826 | 0.432 (inactive) | 0.0162 | 0.166 | 0.373 | 1.23 | -0.414 | 0.141 | -0.686 | 0.809 | -0.0854 | 0.871 | 0.701 | 0.679 | 0.21 | -0.648 | 1.77 | -0.455 | 0.673 | 0.0775 (inactive) |
| C=C(/C(=C/C[C@@H](OC(C)=O)c1cccc(OCCO)c1)c1cnc2ccccc2c1)C(C)C | 0.286 | 0.19 (inactive) | -0.0787 | -0.124 | 0.803 | 1.26 | -0.149 | 0.869 | 1.38 | 0.629 | 0.607 | 0.472 | 0.138 | -0.31 | 1.5 | 1.68 | 0.41 | 1.55 | 1.07 | -0.614 (inactive) |
| O=C(NC1CC1)[C@@H]1c2ccccc2C(=O)N(Cc2cc(C(F)(F)F)cc(C(F)(F)F)c2)[C@H]1c1ccc(CO)cc1 | -0.148 | -0.563 (inactive) | -0.352 | -0.102 | 0.679 | 1.29 | 0.174 | 0.157 | -0.936 | 0.321 | 0.399 | 0.228 | 0.052 | 0.427 | 0.755 | 0.0292 | -0.197 | -0.291 | 0.416 | -0.423 (inactive) |
| CN(C)CCCC[C@@H]1NC(=O)[C@@H]2C[C@H](C(=O)NCCCCCN)[C@H](c3cccc(OCCO)c3)N2C1=O | 0.49 | 0.932 (inactive) | 0.423 | -0.14 | 0.727 | 0.482 | 1.27 | 1.33 | 0.495 | 1.21 | 2.76 | 1.05 | -0.155 | 0.851 | 1.08 | 1.25 | 2.13 | 0.908 | 0.632 | -1.6 (inactive) |
| COC(=O)[C@@]1(Cc2ccccc2)[C@H]2c3cc(C(=O)N4CCCC4)n(Cc4ccc(OC)c(OC)c4)c3C[C@H]2CN1C(=O)c1ccccc1 | 0.909 | 0.651 (inactive) | 1.11 | 0.204 | 0.853 | 3.22 | 0.382 | 1.04 | -1.05 | 0.827 | 0.682 | 1.27 | 0.916 | 1.03 | 0.528 | -0.502 | 1.99 | -0.115 | 0.863 | 2.75 (inactive) |
| COc1ccc([Si](C)(C)[C@@H]2[C@@H](CC(=O)N3Cc4ccccc4C[C@H]3CO)O[C@]3(C(=O)N(Cc4cccc(N5CCOC5=O)c4)c4ccccc43)[C@H]2C)cc1 | -0.699 | 0.844 (inactive) | 0.0016 | -0.117 | 0.038 | 0.479 | 0.333 | 1.1 | 1.32 | 0.844 | 1.23 | 0.402 | 0.0975 | 0.0735 | 1.41 | 1.4 | -0.661 | 1.54 | -0.244 | 0.274 (inactive) |
| COCCOC(=O)N1C(=O)[C@@]2(c3cc(C#CCC(C(=O)OC)C(=O)OC)ccc31)[C@H](C(N)=O)[C@H]1C(=O)O[C@H](c3ccccc3)[C@H](c3ccccc3)N1[C@@H]2c1ccc(O)cc1 | 0.751 | -0.642 (inactive) | 0.104 | -0.0282 | 0.407 | 1.97 | 0.134 | 1.3 | 0.778 | 0.951 | 2.22 | 1.23 | 0.601 | 0.92 | 1.33 | 0.468 | -2.31 | 1 | 1.06 | -0.878 (inactive) |
